PfG6PD inh: PfG6PD enzyme inhibitors, primary screen, biochemical, fluorescence intensity, uHTS. glucose-6-phosphate dehydrogenase-6-phosphogluconolactonase (Plasmodium falciparum 3D7). PfGluPho enzyme, NADPH resazurin-diaphorase fluorescence. inhibition, % at 20 µM. actives 0.78% (n = 350,000). AID 504690, 2011;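 active = inhibition reaching at least a set limit at 20 µM in the primary screen, cut at about 59% in these data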
FAS-TE inh: FAS thioesterase domain inhibitors, primary screen, biochemical, fluorescence intensity, uHTS; recombinant FAS-TE, OMFH fluorogenic substrate, fluorescence endpoint; inhibition, % at 15 µM; actives 0.67% (n = 360,000); AID 602261, 2012;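 active = compounds whose normalised, plate-corrected inhibition of enzyme fluorescence in the single-dose primary screen is 50% or more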
CRFBP-R2 agonist: agonists of CRF-BP/CRF-R2 complex, primary screen, cell-based, HEK293, calcium dye fluorescence, uHTS; calcium dye fluorescence (FLIPR); percent of saturating CRF peptide response; actives 0.46% (n = 350,000); AID 588473, 2011; activation, % at 13.2 µM;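 active = activation of at least 50%, plus an integration ratio under a set limit after plate pattern correction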
H9c2 protect: cardioprotection against H2O2-induced cell death, primary screen, uHTS, H9c2 cells, ATPLite luminescence; H9c2 cardiomyocytes, H2O2 injury protection, 2 h; protection from H2O2 cell death, % at 20 µM; actives 0.63% (n = 360,000);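 active = compounds giving at least 50% protection of heart cells from peroxide-induced death in the single-dose screen, raw or plate-pattern-corrected value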
CRFBP-R2 block: antagonists of CRF-BP/CRF-R2 complex, primary screen, cell-based, HEK293, calcium dye fluorescence, uHTS | actives 0.59% (n = 350,000) | AID 588475, 2011 | CRF-induced calcium fluorescence | inhibition, % at 11.8 µM;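 active = inhibition of the ligand-induced calcium signal above about 50% at the single tested concentration, limit read from the data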
aDG glyco up: activators of alpha-DG glycosylation, primary screen, uHTS, Pro5-aDG cells, AlphaScreen; alpha-DG glycosylation AlphaScreen (IIH6); 0% Pro5, 100% B10-LARGE cell signal; activation, % at 10 µM; actives 0.22% (n = 360,000); AID 624168, 2012;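 active = activation of at least 8% versus controls, or a plate z-score of at least 8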;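 note: Pro5 are CHO cells carrying HIG-tagged alpha-DG that lacks glycosylation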
Of the large screens only hits and unclear results are named; the others gave an inactive call; ! = a repeat was not active. Sampled rows, rich in hits. Any-hit rate of the full collection: about 3.2%.

CCOc1cc(CNc2ccc3[nH]c(=O)[nH]c3c2)ccc1OCC(=O)NC(C)(C)C	H9c2 protect 56.6
Nc1cc(OCC(F)(F)F)cc([N+](=O)[O-])c1	none
Cc1ccc(S(=O)(=O)n2nnc3ccccc32)c(C)c1C	CRFBP-R2 block 93
NC(=S)NNc1ccnc2cc(Cl)ccc12	none
O=C(O)CCCN1C(=O)/C(=C\c2ccc(-c3nc4ccccc4s3)o2)SC1=S	CRFBP-R2 agonist 109.0
Cc1cc(N2CCCC2=O)cc(C)c1S(=O)(=O)NCCOc1ccc(C(C)(C)C)cc1	aDG glyco up 11.2
CN(CCc1ccccc1)C(=O)c1cccc(NC(=O)Cc2cccc(NC(=O)C3CCCN(S(=O)(=O)c4cccc([N+](=O)[O-])c4)C3)c2)c1 (stereo unspecified)	none
CCN(C(=O)CSc1nnc(SC(C)C)s1)C1CCS(=O)(=O)C1 (stereo unspecified)	none
O=C1S/C(=C/c2ccc(N3CCOCC3)o2)C(=O)N1Cc1ccc(F)cc1	CRFBP-R2 agonist 114
O=C(c1ccc2c(c1)N(Cc1ccccc1)CCS2)N1CCCCC1	none
CCOc1cccc(-c2c(C(=O)N/N=C(\C)c3ccccn3)nnn2-c2nonc2N)c1	H9c2 protect 51
O=C(NNC(=S)NC(=O)C12CC3CC(CC(C3)C1)C2)c1ccncc1	CRFBP-R2 agonist 139
CN(C(=O)CN1C(=O)S/C(=C\c2ccccc2Cl)C1=O)C1CCS(=O)(=O)C1 (stereo unspecified)	none
CC1CCN(C(=O)COC(=O)[C@H](C)NS(=O)(=O)/C=C/c2ccccc2)CC1	none
CC1CCN(C(=O)C2CCC(=O)N(Cc3ccc(Cl)cc3)C2)CC1 (stereo unspecified)	none
C[C@@]12C(=O)N(c3cccc(Cl)c3)C(=O)N1[C@H](c1ccc(Cl)cc1)[C@@H]1C(=O)N(C3CCCCC3)C(=O)[C@@H]12	FAS-TE inh 58.6
CNC1=C(N(C(C)=O)c2ccc(Br)cc2)C(=O)c2ccccc2C1=O	aDG glyco up 8.7
Cc1ccc([N+](=O)[O-])cc1S(=O)(=O)Nc1cccc(-c2ccc(N3CCOCC3)nn2)c1	none
Cc1ccc(O)c(C(=O)c2cc(C#N)c(=O)n(CC3CCCO3)c2)c1 (stereo unspecified)	none
Cc1c(OCC(=O)NCCN2CCOCC2)ccc2c(-c3ccccc3)cc(=O)oc12	none
CCc1ccc(C2=CC(c3cc(Br)ccc3F)n3ncnc3N2)cc1 (stereo unspecified)	CRFBP-R2 agonist 54
CCn1cc(C(=O)Nc2cccc(NC(C)=O)c2)c2cc(OC)c(OC)cc2c1=O	H9c2 protect 54.9
COc1cc(OC)cc(N(C(=O)c2ccco2)C(C(=O)NC2CCCC2)c2ccc(N3CCOCC3)cc2)c1 (stereo unspecified)	none
NS(=O)(=O)c1ccc(CCNc2ccn3nc(-c4ccccc4)cc3n2)cc1	none (no result: PfG6PD inh, CRFBP-R2 agonist, CRFBP-R2 block)
CC(=O)Nc1ccc(NC(=O)Cn2nc([N+](=O)[O-])c(Br)c2C)cc1	none
COc1cc(-c2cc3nc(NCCc4ccc(S(N)(=O)=O)cc4)ccn3n2)cc(OC)c1OC	H9c2 protect 86 (no result: PfG6PD inh, CRFBP-R2 agonist, CRFBP-R2 block)
CC(N=Cc1cc([N+](=O)[O-])ccc1O)c1ccccc1 (stereo unspecified)	none
CC12CCC(C(=O)CC1=O)C2(C)C (stereo unspecified)	none
O=C(Nc1cccc(N=Cc2cc(Br)cc(Br)c2O)c1)c1ccco1	H9c2 protect 51
CC[C@@H](C(=O)[C@@H](C)[C@@H](O)[C@H](C)CCc1ccc(C)c(O)c1C(=O)O)[C@H]1O[C@](CC)([C@H]2CC[C@](O)(CC)[C@H](C)O2)C[C@@H]1C	CRFBP-R2 agonist 118
Cc1ccc(NC(=O)c2nc[nH]c2C(=O)NCCCNC(=O)c2[nH]cnc2C(=O)Nc2ccc(C)cc2)cc1	H9c2 protect 66.4
CSc1nc(-c2ccc(C)cc2)[nH]c1S(=O)(=O)c1ccccc1	none
CCOC(=O)C1=C(C)N=c2s/c(=C/c3cccc([N+](=O)[O-])c3O)c(=O)n2C1c1ccc(OC)cc1OC (stereo unspecified)	CRFBP-R2 block 59
COc1cccc2c1C(=O)c1c(O)c3c(c(O)c1C2=O)C[C@@](O)(C(=O)CO)C[C@@H]3O[C@H]1C[C@H](N)[C@@H](O)[C@H](C)O1	CRFBP-R2 agonist 60
Cc1ccc(O)c(C(=O)c2cc(C#N)c(=O)n(-c3c(C)n(C)n(-c4ccccc4)c3=O)c2)c1	none
CCOC(=O)c1c(-c2ccccc2)oc2ccc(OC(C)C(=O)O)cc12 (stereo unspecified)	CRFBP-R2 block 52
N#Cc1c(-c2ccccc2)cc(-c2ccccc2)nc1SCC(=O)NCC(=O)O	CRFBP-R2 agonist 72
CCOc1ncccc1C(=O)OCC(=O)Nc1ccc2c(c1)OCO2	none
CCOc1ccc(-c2c(C(=O)N/N=C/c3c[nH]c4ccccc34)nnn2-c2nonc2N)cc1	H9c2 protect 54
CC1CCN(C(=O)C2CCN(S(=O)(=O)c3cccnc3)CC2)CC1	CRFBP-R2 block 75.1
O=C1c2ccccc2NC(c2cn[nH]c2-c2ccccc2)N1O (stereo unspecified)	H9c2 protect 50
COc1ccc(-c2csc(C(C#N)=C(O)CSc3nccn3C)n2)cc1OC	H9c2 protect 57
Cc1ccc(C(=O)O)cc1-c1ccc(/C=C2/NC(=O)N(c3ccccc3)C2=O)o1	none
CS(=O)(=O)N1CCN(C(=O)c2cc(-c3cccnc3)nc3ccc(Br)cc23)CC1	none
CCOC(=O)N1CCC(NS(=O)(=O)c2cc(C(=O)OC)n(C)c2)CC1	none
CCc1nc2c(OCCn3cccc3)cccn2c1N(C)C(=O)c1ccccc1F	none (no result: PfG6PD inh, CRFBP-R2 agonist, CRFBP-R2 block)
COc1ccc(NC(=O)COC(=O)Cn2nnc3ccccc32)cc1	none
CCOC(=O)C1(CC2CCCCO2)CCN(C(=O)Nc2ccc(C(=O)OC)cc2)CC1 (stereo unspecified)	none
COc1ccc(CN(C)C(=O)C(Cc2ccccc2)NC(=O)c2ccccc2)c(OC)c1OC (stereo unspecified)	none
O=C(c1cc(-c2ccncc2)nc2ccc(Br)cc12)N1CCN(Cc2ccc3c(c2)OCO3)CC1	H9c2 protect 66
O=c1ccc2cc(S(=O)(=O)NCc3ccccc3)ccc2[nH]1	CRFBP-R2 block 98.9
CC1(C(=O)NS(=O)(=O)c2ccccc2C(F)(F)F)CCN1C(=O)C1CCCCC1 (stereo unspecified)	none (no result: PfG6PD inh, CRFBP-R2 agonist, CRFBP-R2 block)
CC(C)C[C@@]12C(=O)N(c3cccc(F)c3)C(=O)N1[C@H](c1ccc(Cl)cc1)[C@@H]1C(=O)N(C3CCCCC3)C(=O)[C@@H]12	FAS-TE inh 62.2
C[C@H]1CN([C@@H](C)CO)C(=O)c2cc(Br)cnc2O[C@@H]1CN(C)S(C)(=O)=O	none
CC(C)(C)NC(=O)C[C@H]1C[C@H](C(=O)N2CCOCC2)[C@@]2(CCC3CCCC3)c3[nH]c4ccc(Cl)cc4c3CCN2C1=O	FAS-TE inh 89.3
C/C(=N\NC(=O)c1cccnc1)c1ccc(OC2OCCOC2Oc2ccc(/C(C)=N/NC(=O)c3cccnc3)cc2)cc1 (stereo unspecified)	H9c2 protect 53.3
Nc1c(C(=O)NC2CCCC2)c2nc3ccccc3nc2n1/N=C/c1ccco1	H9c2 protect 50
